# Screening results as filed in PubChem.
# PGE2 EP2 inh – human EP2 receptor antagonists, primary screen, TR-FRET cAMP, C6 glioma cells; inhibition, % at 25 µM; 260,000 tested, 0.52% active; C6 glioma cells expressing human EP2; cells stimulated with saturating PGE2; Prostaglandin E2 receptor EP2 subtype (Homo sapiens), P43116;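 active = percent inhibition above 40 after rounding to a whole number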;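 also: rat C6 glioma host cells with rolipram phosphodiesterase inhibitor present; the protocol text gives 20 µM as final concentration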
# Target sequence (P43116 whole entry, looked up): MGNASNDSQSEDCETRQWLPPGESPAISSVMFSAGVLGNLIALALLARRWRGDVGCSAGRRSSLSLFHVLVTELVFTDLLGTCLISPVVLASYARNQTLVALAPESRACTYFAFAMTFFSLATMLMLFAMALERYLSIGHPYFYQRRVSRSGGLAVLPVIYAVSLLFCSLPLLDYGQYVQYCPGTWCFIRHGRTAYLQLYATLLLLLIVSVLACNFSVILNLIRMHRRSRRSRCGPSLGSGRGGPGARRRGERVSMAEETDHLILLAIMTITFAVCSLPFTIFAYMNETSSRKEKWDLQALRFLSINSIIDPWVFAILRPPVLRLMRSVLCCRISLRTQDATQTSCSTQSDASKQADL
# CHT block – inhibitors of human choline transporter CHT; 310,000 tested, 0.86% active; B-score at 10 µM; CHT-expressing cells, membrane potential dye, choline response; stronger effect = lower value; High affinity choline transporter 1 (Homo sapiens), Q9GZV3;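 active = B-score over 3 SD under the library average, and starting fluorescence ratio not unusually high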;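 also: choline stimulus applied at its EC90 after an EC20 pre-addition; B-score computed on integrated fluorescence ratio after choline addition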
# CHT PAM – CHT positive allosteric modulators, primary screen, cell-based, membrane potential dye, choline EC20; High affinity choline transporter 1 (Homo sapiens), Q9GZV3; CHT-expressing cells; stronger effect = higher value; LV-AA mutant CHT in HEK293 cells; B-score at 10 µM; 310,000 tested, 0.49% active; AID 488977, 2010;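 active = initial fluorescence not abnormally high and integrated response B-score, plate-corrected, over 3 SD above library mean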
# EP2 modulator – EP2 receptor modulators, cAMP readout, primary screen, cell-based, HTRF cAMP, PGE2 stimulation. EP2-expressing cells, cAMP HTRF FRET, PGE2 co-stimulation. induction, % at 25 µM. 260,000 tested, 0.83% active. AID 940, 2007;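 active = compounds whose cAMP rise, as percent of the full-agonist control response, exceeds 60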;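 also: rat C6 glioma line stably carrying human EP2 under a CMV promoter; the protocol text gives 20 µM as final concentration; 100% = response of wells given 1 µM PGE2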
# CHT block conf – CHT inhibitors, confirmation, cell-based, membrane potential dye, duplicate | shares compounds with CHT block | CHT-expressing cells, choline membrane potential dye; LV-to-AA substituted CHT, HEK293 cells | CHT activity remaining % of control (stronger effect = lower value), % at 10 µM | 2,400 tested, 70% active | AID 493221, 2011;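 active = choline transporter activity left, mean of duplicates at 10 µM, below buffer-only control mean minus 3 SD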;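 also: depolarization triggered by choline at its EC90 following an EC20 pre-addition; 0% = hemicholinium-3 full block and 100% = buffer-only control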
# HEK293 CHT ctr – membrane potential effects in parental HEK293, counter-screen for CHT inhibitor project, cell-based, membrane potential dye | shares compounds with CHT block | choline response; active = decrease or increase beyond buffer ±3SD | membrane potential ratio readout (active if shifted either direction beyond buffer ±3SD; no single direction) at 10 µM | 2,400 tested, 4% active;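 also: parental cells lack the transporter so any hit is non-specific; ratio is peak minus trough fluorescence over baseline after EC90 choline challenge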
# The depositor's hits bear a star; i = inactive; nt = no result shown. Shown are actives, neighbours in structure and some others; about 2.1% of the full set was active somewhere.
SMILES,PGE2 EP2 inh,CHT block,CHT PAM,EP2 modulator,CHT block conf,HEK293 CHT ctr
CCCn1c2ccccc2c2cnn(CC(=O)NCCN(C)C)c(=O)c21,nt,-8*,i,nt,19%*,i
O=[N+]([O-])c1ccc(O)c(/C=N/NC2=NS(=O)(=O)c3ccccc32)c1,5,-5.6*,i,1,60%*,i
Clc1cccc(Cl)c1CNC1CCCC1,14,-5.5*,i,-1,11%*,-10*
CCOC(=O)C1CCCN(c2nc(C)nc3c2oc2ccccc23)C1 (stereo unspecified),8,i,i,-11,nt,nt
Cc1cc(C)n(-c2cccc(C(F)(F)F)c2)c(=O)c1C#N,9,nt,nt,-8,nt,nt
CCc1cc(C(=O)Cc2ccc(F)cc2)c(O)cc1O,11,-5.6*,i,36,43%*,i
c1ccc(-c2nn3c(-c4ccco4)nnc3s2)cc1,9,nt,nt,10,nt,nt
Nc1nc(Nc2ccccc2F)nc2ccccc12,10,nt,nt,-73,nt,nt
CC(Sc1nc2ccccc2s1)C(=O)Nc1nnc(C(C)C)s1 (stereo unspecified),8,-5.3*,i,1,i,i
O=C(C1CCCN(c2ncnc3c2nc2n3CCCCC2)C1)N1CCN(c2ccccc2F)CC1 (stereo unspecified),nt,-8.9*,i,nt,-11%*,i
CN(CCNC(=O)CN1CCN(Cc2ccccc2Cl)C1=O)Cc1ccccc1,14,-6.5*,i,-3,43%*,i
CC(C)Cn1c(N)c(C(=O)COC(=O)c2ccccc2Cl)c(=O)n(C)c1=O,11,-10*,i,-41,i,i
CCOc1cc(CN2CCc3c(nc(N4CCCCC4)[nH]c3=O)C2)ccc1O,nt,nt,nt,-9,nt,nt
O=C(NCc1cccnc1)c1ccc(COc2ccccc2Cl)o1,12,-5.4*,i,-29,58%*,i
CCc1cc2cc3c(cc2nc1SCC(=O)NNC(=O)c1ccccc1)OCO3,27,nt,nt,38,nt,nt
Cc1cc(N(CCO)CCO)ccc1N=Nc1cc(F)ccc1F,7,-5.4*,i,-39,56%*,i
CCOC(=O)CSc1nnc(CNc2ccccc2Cl)n1-c1ccccc1,2,-5.3*,i,-2,i,i
CCc1cc2c(NCc3ccco3)ncnc2s1,-1,-6.6*,i,-18,50%*,i
CN(Cc1ccccc1)C(=O)CN1CCN(C(c2ccccc2)c2ccccc2)CC1,4,-8.3*,i,18,52%*,i
CCc1nnc(NC(=O)c2nc(S(=O)(=O)Cc3ccccc3)ncc2Cl)s1,nt,i,i,nt,nt,nt
CCc1ccc(CN(Cc2ccco2)C(=O)c2cc3cccc(OC)c3oc2=O)cc1,7,nt,nt,-84,nt,nt
O=C(CCCN1CCCC1=O)Nc1ccc(-c2cn3c4c(nnc3n2)CCCC4)cc1,8,nt,nt,-31,nt,nt
CC(=O)NCCn1c(SCC(=O)NCCC2=CCCCC2)nc2ccccc2c1=O,7,i,i,-27,nt,nt
Cc1c(Cl)cccc1NC(=O)C1CCN(S(C)(=O)=O)CC1,12,i,i,-12,nt,nt
Cc1cccn2c(CNCC3OCCc4ccccc43)c(C(=O)N3CCCCC3)nc12 (stereo unspecified),1,-6.6*,i,4,48%*,-13*
SMILES,PGE2 EP2 inh,CHT block,CHT PAM,EP2 modulator,CHT block conf,HEK293 CHT ctr
C=CCn1c(SCC(=O)NC(=O)NC2CCCC2)nnc1C1CCCCC1,13,-5*,i,-1,68%*,i
CN(CCO)c1c2c(nc3cc(-c4cccc(Cl)c4)nn13)CCCC2,13,nt,nt,-31,nt,nt
Cc1ccc(-n2c(SCC(=O)NC3CC3)nnc2-c2cccnc2)cc1C,8,nt,nt,26,nt,nt
O=C1ON=C(c2ccccc2)/C1=C/c1ccc(O)c(O)c1,nt,-6.8*,i,nt,33%*,i
COc1cccc(NC(=O)c2cc3ccccc3o/c2=N\O)c1,nt,-6.3*,i,nt,i,i
Cc1ccc(C(=O)OC(C)C(=O)NC2CCCCC2C)cc1S(=O)(=O)N1CCCCC1 (stereo unspecified),nt,-7.9*,i,nt,i,i
Nn1c(SC/C=C/c2ccccc2)nnc1-c1ccncc1,nt,i,i,35,nt,nt
Cc1ccc(NS(=O)(=O)c2ccc(NC(=O)c3cccs3)cc2)c(C)c1,3,i,i,-21,nt,nt
COc1cccc(CNc2ccc(N3CCC(C)CC3)cc2)c1OC,8,-5.4*,i,19,54%*,i
c1ccc(Cn2ccnc2SCc2nnc(-c3ccccc3)o2)cc1,18,-6.1*,i,-17,63%*,i
CC1CCCC(NC(=O)CCNC(=O)c2ccc(Br)cc2)C1C (stereo unspecified),nt,-5.1*,i,nt,i,i
CCOC(=O)Cc1csc(N/C(=N/S(=O)(=O)c2ccc(F)cc2F)c2ccccc2)n1,4,-6.8*,i,32,63%*,i
Cc1ccc2cc(C#N)c(N3CCN(C(=O)c4ccccc4)CC3)nc2c1,nt,-5.2*,i,nt,i,i
C=CCNC(=O)c1onc(CSc2ccc(C(C)C)cc2)c1C(=O)O,21,-5.2*,i,-3,61%*,i
CCOC(=O)c1sc2ncnc(N3CCN(c4ccc(OC)cc4)CC3)c2c1C,8,i,i,-29,nt,nt
COc1cc2c(cc1OC)C(SC)=NC1(CCCC1)C2,4,i,i,49,nt,nt
COc1ccccc1CC(=O)N1CCN(c2cccc(C(F)(F)F)c2)CC1,22,-6.3*,i,-25,i,i
Nc1c(C(=O)c2ccccc2)oc2ccccc12,12,i,i,10,nt,nt
COc1ccc(OCC(=O)N/N=C/C=C/c2ccccc2)cc1,7,-7.9*,i,-36,69%*,i
Cc1cc(=O)oc(C)c1C(=O)OCC(=O)c1ccccc1,8,i,i,5,nt,nt
COC(=O)C(C)Sc1nnc2cc(C)c3ccccc3n12 (stereo unspecified),14,nt,nt,-1,nt,nt
CCn1cc(CN(C)C(=O)CSc2nc(-c3ccco3)cc(C(F)(F)F)n2)c(C)n1,19,i,i,nt,nt,nt
Cc1nc2ccc(I)cc2s1,10,nt,nt,-25,nt,nt
COc1ccccc1CN(Cc1ccnc(N2CCCC2)n1)CC1CCCO1 (stereo unspecified),7,nt,nt,13,nt,nt
